According to PubChem BioAssay (NCATS):
Records with an inconclusive call do not appear. Calls of active or inactive are those of the source. Unless noted, calls follow the shape of the dose curve; as a rule, active = well fitted cell-killing curve with a large enough effect; inconclusive = small, poorly fitted or top-dose-only effect, or effect the other way; inactive = flat fitted curve, though single readings scatter.

Key:
[1] = qHTS assay for cell viability of HEK293 cells (AID 743288); details: ATP luminescence (CellTiter-Glo), 18 h; max response: hits give low values; also: % is scaled to controls: 0 for no effect and ±100 for the full control effect; nearly all actives have a fitted effect of over 50% in size
Procedure, shortened: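 Quantitative high-throughput screen: compounds were pinned onto parental HEK293 cells (2,000 per well) after a minimum 5 h settling at 37 C, incubated 18 h at 37 C, and intracellular ATP measured by luciferase luminescence.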

[2] = qHTS assay for cell viability of the p53RE-bla HCT-116 cell line (AID 743292); also: % is scaled to controls: 0 for no effect and ±100 for the full control effect; nearly all actives have a fitted effect of over 55% in size
Procedure, shortened: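 Quantitative high-throughput format: compounds in DMSO were pinned onto p53RE-bla HCT-116 cells (4,000/well) and incubated 16 h at 37 C. Total intracellular ATP, read by CellTiter-Glo luminescence, reflects viable cell number.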

[3] = qHTS assay for small molecule activators of the human pregnane X receptor (PXR) signaling pathway (AID 720659; call rule not given here; also: 0% is about no effect)

N[C@@H](Cc1ccccc1)C(=O)O
inactive: max response [1] 2.21% | Potency [2] | outcome [3]
